# Screening results as filed in PubChem.
# KCNQ2 pot = potentiators of rat KCNQ2 potassium channel. Potassium voltage-gated channel subfamily KQT member 2 (Rattus norvegicus), O88943. 0.54% of 310,000 active. B-score at 10 µM. AID 2239, 2010. CHO-K1 KCNQ2, FluxOR thallium flux fluorescence; hits give high values;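 active means fluorescence ratio B-score at least 3 SD of library B-scores, with initial fluorescence B-score within 3 of them, cut at about 5.3 in these data; same plate scores as AID 2156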;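 further: B-score of peak minus minimum over baseline fluorescence ratio after K+ and Tl+ stimulus; positive B-score means potentiation of KCNQ2 with more thallium influx and brighter signal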
# KCNQ2 inh = rat KCNQ2 potassium channel inhibitors, primary screen, cell-based, CHO-K1, FluxOR thallium flux, B-score | Potassium voltage-gated channel subfamily KQT member 2 (Rattus norvegicus), O88943 | 20 min; hits give low values | B-score at 10 µM | 1.1% of 310,000 active | AID 2156, 2009;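 active means fluorescence ratio B-score at most minus 3 library SDs, with starting brightness B-score within 2 library SDs, cut at about -5.5 in these data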
# * hit, by the source's call; i = inactive; / = no result given. In the library only some 1.6% were active in any assay of this set; here they are far more common.
SMILES,KCNQ2 pot,KCNQ2 inh
CO/N=C/C(=N\Nc1cc(OC)cc(OC)c1)C(=O)c1ccccc1,-5.8,-5.8*
Cc1cc(C)n(C(=O)c2c([N+](=O)[O-])c(C)nn2C)n1,0.67,i
CC(=O)Nc1ccc(NC(=O)CSc2ccc(-c3ccc(-n4ccnc4)cc3)nn2)cc1,0.43,i
Clc1ccc(-c2nnc(-c3ccccc3)c(-c3ccccc3)n2)cc1,-6.2,-6.2*
CC1=Nc2ccccc2/C1=C/c1nc(-c2ccc(C)s2)oc1O,/,i
Cn1cc(/C=C(\NC(=O)c2ccccc2Cl)C(=O)N2CCOCC2)c2ccccc21,-7,-7*
CC1(C)NC(=O)N(CCCOc2ccc(Br)cc2Cl)C1=O,0.39,i
COc1ccc(-c2cc(N)n(S(=O)(=O)c3c(F)c(F)c(F)c(F)c3F)n2)cc1OC,-8.8,-8.8*
Cc1coc2c1C(=O)C(=O)c1c-2ccc2c1CCCC2(C)C,/,i
Cc1cc(Sc2ncnc(N)c2[N+](=O)[O-])ncn1,-5.9,-5.9*
Cc1c(C(c2cccc(Br)c2)c2c(C)n(C)n(-c3ccccc3)c2=O)c(=O)n(-c2ccccc2)n1C,/,i
O=C(c1ccccn1)N1N=C2/C(=C/c3ccccc3)CCCC2C1c1ccccc1 (stereo not drawn),/,i
Cc1cccc(N2CCN(C(=O)C3(S(=O)(=O)c4ccc(Cl)cc4)CC3)CC2)c1C,-6.2,-6.2*
CCCOC(=O)C(C)n1cnc2scc(-c3ccc(C)cc3)c2c1=O (stereo not drawn),/,i
CCOC(=O)c1c(N)sc(C(O)(C(F)(F)F)C(F)(F)F)c1-c1ccccc1,-7.2,-7.2*
N/C(Cc1ccc([N+](=O)[O-])cc1)=N\OC(=O)CC1CCCCC1,8*,i
Cc1ccccc1-c1nc(CN2CCCC(C(=O)NCc3cccnc3)C2)c(C)o1 (stereo not drawn),9*,i
Cc1ccccc1OCC(O)CN1C(=O)c2ccccc2C1=O (stereo not drawn),/,i
CCOC(=O)C1=C(C)N=c2s/c(=C\c3ccc(O)c([N+](=O)[O-])c3)c(=O)n2C1c1ccccc1OC (stereo not drawn),-7.2,-7.2*
CC(C)c1ccccc1NS(=O)(=O)c1cccs1,0.4,i
C[C@@H]1CCC[C@@]2(O[C@@H](CCO)C[C@H](O)[C@H]2O)O1,/,i
CC(NC(=O)/C(C#N)=C/c1ccco1)c1ccccc1 (stereo not drawn),/,i
CCCn1ncc(CN2CCC(n3nccc3NC(=O)c3ccccc3Cl)CC2)c1C,0.06,i
O=C(NCCCn1ccnc1)c1nc(Cn2cc(Br)cn2)no1,/,i
O=C(Nc1nc(=S)ss1)c1ccc(Cl)cc1Cl,17*,i
SMILES,KCNQ2 pot,KCNQ2 inh
CS(=O)(=O)N1CCN(c2ccccc2NC(=O)Nc2cccc(Cl)c2)CC1,/,i
COc1ccc(Oc2cnc3ccccc3n2)cc1,-6,-6*
O=C1CSC(c2cccnc2)N1C1CCCCC1 (stereo not drawn),0.39,i
NC(=O)C1CCN(CC(=O)Nc2nc(-c3ccccc3)cs2)CC1,/,i
CC(C)CN(/C=N/c1sc2c(c1C#N)CCCCC2)CC(C)C,-6.2,-6.2*
CN1CCN(C2=C(Cl)C(=O)N(C3CCCCC3)C2=O)CC1,/,i
Cc1ccc(-n2nc3c(=O)n(CCCC(=O)NCCc4ccccc4C)nc(C)c3c2C)cc1,/,i
CC(C)NCC(O)COc1cccc2ccccc12 (stereo not drawn),/,i
CC1=NN(c2ccc(Cl)c(C(=O)O)c2)C(=O)/C1=C\c1ccc(-c2ccc(C(=O)O)cc2)o1,1.6,i
Cc1sc(Cc2nc(O)cs2)nc1-c1ccccc1,/,i
O=C(Nc1ccccc1)/C(=C/c1cccc(Br)c1)NC(=O)c1ccco1,0.02,i
CCCCOC(=O)c1ccc(NC(=O)C(=O)NCCN(C)C)cc1,1.4,i
O=C(Cc1ncc(C(F)(F)F)cc1Cl)NCCc1ccccn1,0.89,i
CC(C)C(NC(=O)C(C)N1C(=O)c2ccccc2C1=O)c1ccccc1 (stereo not drawn),/,i
COc1ccccc1C(=O)NNC1=C(C(=O)C(F)(F)F)CCC1,3.7,i
O=C(O)/C(=C\c1ccc2ccccc2c1)c1cccc2ccccc12,/,i
CC(=O)N1CC=CC1(C)C(=O)O (stereo not drawn),0.51,i
CCOC(=O)C1CCN(c2ccccc2CN2CCN(c3ccccc3OCC)CC2)CC1,-7.2,-7.2*
O=C(COc1ccc(Br)cc1)NC1CC1,0.88,i
CC(C)C(CCNC(=O)CC(Cc1ccccc1)c1ccco1)c1ccco1 (stereo not drawn),-14,-14*
CN(Cc1ccccc1)C(=O)c1ccco1,0.04,i
NC(=O)COC(=O)c1oc2ccccc2c1CSc1ccc(Cl)cc1,/,i
Cc1ccc2oc(C(=O)NCC(c3ccco3)N(C)C)c(C)c2c1 (stereo not drawn),0.75,i
